# Data as given in PubChem BioAssay.
# Several values for one entry are separate records, joined by “and”; a condition that tells them apart may be missing. Identical values can stand only once. Records with an inconclusive call do not appear. Activity calls are given as the source filed them.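 Rule for the calls, unless noted: active = compounds whose cell count with miR-34 switched on is under 0.7 times the count with it off; inactive = the rest.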
# How the values were obtained:
# [1] = P. berghei load reduction in hepatocytes – cell-based, HepG2, luciferase luminescence, HepG2 viability, primary screen (AID 624349; in the data active = parasite load remaining mostly below about 12%, no sharp cut-off; inactive = mostly above about 10%;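 note: 100% = mean of DMSO negative control wells on the same plate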); conditions: P. berghei liver stage in HepG2, luciferase luminescence, concentration not given here; parasite load remaining: stronger effect = lower value; viability: measured here: HepG2 viability without parasites
# [2] = viability loss with induced miR-34 in A549 – imaging, A549 dox-inducible miR-34, nuclei and caspase counts, primary screen (AID 1347080); conditions: A549 miR-34 inducible, Hoechst nuclei count, 48 h
# [3] = MELAS cybrid and Rieske KO viability enhancers – cell-based, MELAS cybrids, Rieske KO mouse fibroblasts, CellTiter-Glo, primary screen (AID 1508586;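 active = mean z-score across replicates of 1.96 or higher in either the MELAS or the Rieske mutant cell line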;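 note: z relative to plate mean and SD of compound and empty wells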); conditions: low glucose
# [4] = target: ATP-dependent translocase ABCB1 (Homo sapiens) (UniProt P08183); assay: P-glycoprotein substrate transport blockade – cell-based (AID 377; in the data active = fluorescence slope change above about 50%); conditions: MDR1-expressing cells, fluorescent substrate accumulation slope; stronger effect = higher value; concentration not given here
# ATP-dependent translocase ABCB1 (Homo sapiens), sequence (P08183 whole entry, looked up): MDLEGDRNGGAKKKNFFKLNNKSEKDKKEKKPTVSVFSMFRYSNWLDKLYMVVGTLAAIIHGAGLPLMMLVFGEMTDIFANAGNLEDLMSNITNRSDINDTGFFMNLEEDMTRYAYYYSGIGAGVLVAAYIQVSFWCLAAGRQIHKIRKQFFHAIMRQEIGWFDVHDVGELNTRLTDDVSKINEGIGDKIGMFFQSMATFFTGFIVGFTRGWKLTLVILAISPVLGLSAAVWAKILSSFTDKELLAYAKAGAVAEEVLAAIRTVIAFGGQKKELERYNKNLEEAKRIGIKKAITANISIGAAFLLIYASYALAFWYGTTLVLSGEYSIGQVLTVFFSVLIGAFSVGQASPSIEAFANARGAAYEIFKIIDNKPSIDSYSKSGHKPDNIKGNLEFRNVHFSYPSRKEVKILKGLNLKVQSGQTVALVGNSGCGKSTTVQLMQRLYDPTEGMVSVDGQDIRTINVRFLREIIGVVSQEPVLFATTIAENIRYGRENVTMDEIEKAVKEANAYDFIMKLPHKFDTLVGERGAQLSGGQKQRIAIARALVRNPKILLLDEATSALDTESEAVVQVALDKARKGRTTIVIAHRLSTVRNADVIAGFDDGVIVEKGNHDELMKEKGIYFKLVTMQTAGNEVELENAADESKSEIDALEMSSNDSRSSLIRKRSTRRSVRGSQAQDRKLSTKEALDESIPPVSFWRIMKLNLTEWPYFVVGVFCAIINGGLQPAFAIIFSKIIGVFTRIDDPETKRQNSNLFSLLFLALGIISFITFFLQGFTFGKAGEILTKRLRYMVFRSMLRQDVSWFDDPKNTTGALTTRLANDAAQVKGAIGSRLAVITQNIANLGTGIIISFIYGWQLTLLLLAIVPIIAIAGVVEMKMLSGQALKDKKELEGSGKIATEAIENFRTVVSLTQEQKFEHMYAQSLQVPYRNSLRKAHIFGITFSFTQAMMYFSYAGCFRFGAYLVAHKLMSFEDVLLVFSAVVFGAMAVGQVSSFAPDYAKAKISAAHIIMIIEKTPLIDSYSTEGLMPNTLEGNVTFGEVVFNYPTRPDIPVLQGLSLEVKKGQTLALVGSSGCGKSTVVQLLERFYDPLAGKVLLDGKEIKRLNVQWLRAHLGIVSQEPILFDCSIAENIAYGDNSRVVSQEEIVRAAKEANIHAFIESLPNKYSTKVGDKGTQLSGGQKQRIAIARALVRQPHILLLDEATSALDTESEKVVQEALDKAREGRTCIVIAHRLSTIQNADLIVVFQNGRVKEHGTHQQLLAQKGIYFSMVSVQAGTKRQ
# [5] = compounds altering viability of human ES cells (AID 493140; call rule not given here;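 note: cells exposed to compounds for four days before counting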); conditions: human embryonic stem cell survival screen; stronger effect = higher value
# [6] = target: Mitogen-activated protein kinase 7 (Homo sapiens) (UniProt Q13164); assay: Gal4-ERK5 driven luciferase induction – cell-based, HTS, primary screen (AID 1508626;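 active = luciferase signal above three times the same-plate solvent-only control wells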;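 note: luciferase driven by Gal4-ERK5 fusion binding five Gal4 sites before minimal TATA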); conditions: HeLa Gal4-ERK5 transactivation, 18 h, at 5 µM, stronger effect = higher value
# Mitogen-activated protein kinase 7 (Homo sapiens), sequence (Q13164 whole entry, looked up, the tested form may be a part): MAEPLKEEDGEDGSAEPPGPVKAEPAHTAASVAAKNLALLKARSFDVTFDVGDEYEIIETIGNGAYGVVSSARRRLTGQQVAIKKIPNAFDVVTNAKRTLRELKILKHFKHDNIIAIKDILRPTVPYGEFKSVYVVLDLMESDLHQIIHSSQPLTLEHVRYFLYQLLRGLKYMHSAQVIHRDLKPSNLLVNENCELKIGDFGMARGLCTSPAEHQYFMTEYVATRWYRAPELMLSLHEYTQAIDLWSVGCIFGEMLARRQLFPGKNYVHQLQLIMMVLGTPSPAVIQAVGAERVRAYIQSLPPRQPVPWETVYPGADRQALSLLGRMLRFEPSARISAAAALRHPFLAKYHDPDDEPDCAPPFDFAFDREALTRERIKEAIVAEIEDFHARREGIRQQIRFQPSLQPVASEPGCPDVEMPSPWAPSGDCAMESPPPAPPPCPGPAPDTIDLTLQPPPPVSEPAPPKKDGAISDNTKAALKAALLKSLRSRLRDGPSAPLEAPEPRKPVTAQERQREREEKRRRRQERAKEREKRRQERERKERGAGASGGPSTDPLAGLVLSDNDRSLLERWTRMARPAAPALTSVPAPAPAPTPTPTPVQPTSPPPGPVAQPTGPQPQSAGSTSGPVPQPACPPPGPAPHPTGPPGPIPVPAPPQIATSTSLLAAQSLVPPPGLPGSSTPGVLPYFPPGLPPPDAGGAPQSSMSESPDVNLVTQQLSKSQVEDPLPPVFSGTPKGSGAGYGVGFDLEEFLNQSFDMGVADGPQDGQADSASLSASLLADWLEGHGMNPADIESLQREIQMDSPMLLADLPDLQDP
# [7] = galactose survival enhancers in mitochondrial complex I cybrids – cell-based, galactose medium, ATP luminescence, primary screen (AID 1645843;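 active = z-score of at least 1.8 in each of two replicates, scored against plate mean and spread of sample wells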;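 note: positive z means more ATP and so rescue of galactose-driven cybrid death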); conditions: complex I mutant cybrid cells, 72 h, stronger effect = higher value
# [8] = system: Hepatitis C virus NS3 helicase; assay: blockers of NS3h binding to ssDNA – biochemical, fluorescence polarization, LOPAC1280 library, primary screen (AID 687035; in the data active = inhibition above about 37%); conditions: Purified HCV NS3 helicase, Cy5-dT15 ssDNA binding fluorescence polarization; stronger effect = higher value; concentration not given here
# [9] = compounds altering Cy5-DNA-NS3h complex signal – biochemical, LOPAC1280, artefact control for HCV NS3 helicase inhibitor project (AID 687037; call rule not given here); conditions: Cy5-DNA-NS3h complex fluorescence interference counterscreen
# [10] = blockers of MitoPT in mitochondria (AID 1580; call rule not given here); conditions: isolated mitochondria, permeability transition inhibition
# [11] = blockers of polyQ-driven CASP3 activation – cell-based (AID 1583); conditions: polyglutamine-induced caspase-3 activation, cell assay; stronger effect = higher value;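 tested at 10 µM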
# [12] = yeast 75Q aggregation reduction – 75Q-TubU reporter (AID 1593); conditions: Yeast 75Q polyglutamine aggregation reporter
# [13] = blockers of cytochrome c efflux from mitochondria – biochemical, purified mitochondria (AID 1603); conditions: stronger effect = lower value;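 note: mouse liver mitochondria challenged with calcium chloride; signal normalized to the plate average as 100%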
# [14] = polyglutamine aggregate formation blockers (AID 1604); conditions: polyglutamine-induced protein aggregation inhibition assay; stronger effect = higher value; tested at 2.5 µM
# [15] = rescue of PC12 cells from polyQ htt toxicity – LDH release (AID 1610); conditions: PC12 mutant huntingtin toxicity, final LDH at 4 uM, stronger effect = lower value
# [16] = glutamate transport activators, MN-1 cells, MN-1 cell line (AID 1612); conditions: MN-1 motor neuron cells, stronger effect = higher value;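 note: tested at 1 µM final; 0% = mean of DMSO vehicle wells on each plate; positive means more glutamate uptake than control and negative means less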
# [17] = 75Q-TubH aggregate inhibition, S. cerevisiae, yeast (AID 1616); conditions: S. cerevisiae 75Q-TubH polyglutamine aggregation suppression; stronger effect = higher value
# [18] = stronger effect = lower value, cell number ratio, induced over uninduced
# [19] = measured here: relative caspase fold change +Dox/-Dox
# [20] = measured here: total cells with miR-34 induction, stronger effect = lower value
# [21] = measured here: total cells without miR-34 induction
# [22] = MELAS cybrid survival, CellTiter-Glo 48 h, stronger effect = higher value
# [23] = Rieske KO mouse fibroblast survival, CellTiter-Glo 72 h
smiles,measurement,setting,value
C[N+]1(C)C2CC[C@H]1CC(OC(=O)C(CO)c1ccccc1)C2 (some centres undefined),parasite load remaining,[1],93.5% (inactive)
same,viability,[1],105%
same,fold change,[2]; [18],0.955 (inactive)
same,fold change,[2]; [19],1.32
same,cell count,[2]; [20],8910
same,cell count,[2]; [21],9340
same,z-score,[3]; [22],0.0273 (inactive)
same,z-score,[3]; [23],-0.854
C[C@]12CC[C@H]3[C@@H](CC[C@]4(O)C[C@@H](O)CC[C@]34C=O)[C@@]1(O)CC[C@@H]2C1=CC(=O)OC1,fluorescence slope change,[4],11.2% (inactive)
same,survival,[5],1.42 (inactive)
same,parasite load remaining,[1],0.385% (inactive)
same,viability,[1],54%
same,fold change,[2]; stronger effect = lower value,1.08 (inactive)
same,fold change,[2]; [19],0.794
same,cell count,[2]; [20],773
same,cell count,[2]; [21],713
same,luciferase signal,[6],16 AU (inactive)
Nc1cc2c(ncn2CCOCP(=O)(O)O)c(=O)[nH]1,fold change,[2]; stronger effect = lower value,1.06 (inactive)
same,fold change,[2]; [19],1.02
same,cell count,[2]; [20],3380
same,cell count,[2]; [21],3200
same,z-score,[7],-0.655 (inactive)
CC(C)[C@]12OC1C1O[C@]13[C@]1(OC1CC1C4=C(CC[C@@]13C)C(=O)OC4)C2O (some centres undefined),fold change,[2]; [18],0.971 (inactive)
same,fold change,[2]; [19],1.93
same,cell count,[2]; [20],2260
same,cell count,[2]; [21],2320
same,z-score,[7],-1.85 (inactive)
Oc1ccc2c3c1OC1c4[nH]c5ccccc5c4C[C@@]4(O)C(C2)N(CC2CC2)CC[C@]314 (some centres undefined),fold change,[2]; stronger effect = lower value,0.943 (inactive)
same,fold change,[2]; [19],1.78
same,cell count,[2]; [20],8150
same,cell count,[2]; [21],8650
same,z-score,[7],-0.925 (inactive)
CN[C@@H]1[C@@H](O)[C@@H](O[C@@H]2[C@@H](O)[C@H](O[C@H]3O[C@H]([C@@H](C)NC)CC[C@H]3N)[C@@H](N)C[C@H]2N)OC[C@]1(C)O (tested in a mixture with another compound),survival,[5],18.8 (inactive)
same,parasite load remaining,[1],54.7% (inactive) and 51.8% (inactive)
same,viability,[1],60.6% and 91.5%
same,fold change,[2]; stronger effect = lower value,1.02 (inactive)
same,fold change,[2]; [19],0.941
same,cell count,[2]; [20],8090
same,cell count,[2]; [21],7960
same,z-score,[3]; [22],-0.902 (inactive)
same,z-score,[3]; [23],-0.563
CN[C@@H]1[C@@H](O)[C@@H](O[C@@H]2[C@@H](O)[C@H](O[C@H]3O[C@H]([C@@H](C)NC)CC[C@H]3N)[C@@H](N)C[C@H]2N)OC[C@]1(C)O,parasite load remaining,[1],20.1% (inactive)
same,viability,[1],64.5%
same,fold change,[2]; stronger effect = lower value,0.872 (inactive)
same,fold change,[2]; [19],1.03
same,cell count,[2]; [20],10000
same,cell count,[2]; [21],11500
same,z-score,[3]; [22],0.508 (inactive)
same,z-score,[3]; [23],0.179
C[C@]12CCC3[C@@H](CC[C@@H]4C[C@H](O)CC[C@]34C)[C@@H]1CCC2=O (some centres undefined),fluorescence slope change,[4],52.7% (active)
same,survival,[5],4.25 (inactive)
same,parasite load remaining,[1],68.6% (inactive)
same,viability,[1],95.7%
same,fold change,[2]; stronger effect = lower value,0.895 (inactive)
same,fold change,[2]; [19],1.16
same,cell count,[2]; [20],8930
same,cell count,[2]; [21],9980
same,z-score,[3]; [22],-0.449 (inactive)
same,z-score,[3]; [23],0.448
C[C@]12CCC3C(CCC4=CC(=O)CC[C@@]43C)C1CCC2O (some centres undefined),fold change,[2]; stronger effect = lower value,0.881 (inactive)
same,fold change,[2]; [19],1.72
same,cell count,[2]; [20],8500
same,cell count,[2]; [21],9660
same,z-score,[7],0.515 (inactive)
CC(=O)OCC(=O)[C@H]1CC[C@H]2[C@@H]3CC[C@H]4C[C@H](O)CC[C@]4(C)[C@H]3C(=O)C[C@]12C,survival,[5],32.2 (inactive)
same,parasite load remaining,[1],133% (inactive)
same,viability,[1],77.5%
same,fold change,[2]; stronger effect = lower value,0.969 (inactive)
same,fold change,[2]; [19],0.588
same,cell count,[2]; [20],8940
same,cell count,[2]; [21],9230
same,z-score,[3]; [22],-0.0226 (inactive)
same,z-score,[3]; [23],0.294
CCCCCN(C)CCC(O)(P(=O)(O)O)P(=O)(O)O,inhibition,[8],-2% (inactive)
same,fluorescence ratio (interference),[9],1 (inactive)
same,fold change,[2]; [18],0.977 (inactive) and 0.868 (inactive)
same,fold change,[2]; [19],0.937 and 1.66
same,cell count,[2]; [20],10500 and 8850
same,cell count,[2]; [21],10800 and 10200
same,z-score,[3]; [22],-0.786 (inactive) and -0.235 (inactive)
same,z-score,[3]; [23],0.068 and -1.03
same,z-score,[7],0.42 (inactive) and 0.08 (inactive)
CC[C@@]1(O)C(=O)OCc2c1cc1n(c2=O)Cc2cc3c(O)cccc3nc2-1,parasite load remaining,[1],25.4% (inactive)
same,viability,[1],34%
same,fold change,[2]; stronger effect = lower value,0.938 (inactive) and 1.02 (inactive)
same,fold change,[2]; [19],0.873 and 1
same,cell count,[2]; [20],1030 and 1460
same,cell count,[2]; [21],1100 and 1430
same,z-score,[3]; [22],-1.16 (inactive)
same,z-score,[3]; [23],-0.93
same,z-score,[7],-2.13 (inactive)
CN1CC[C@@]2(C)c3cc(O)ccc3N(C)[C@H]12,parasite load remaining,[1],82.4% (inactive)
same,viability,[1],73.5%
same,fold change,[2]; [18],0.908 (inactive)
same,fold change,[2]; [19],0.758
same,cell count,[2]; [20],8570
same,cell count,[2]; [21],9440
same,z-score,[3]; [22],0.308 (inactive)
same,z-score,[3]; [23],1.44
CNc1ccc2oc(C[C@@H]3OC4(CC[C@@H]3C)O[C@H](C(C)C(=O)c3ccc[nH]3)[C@H](C)C[C@H]4C)nc2c1C(=O)O (some centres undefined),EC50,[10],1 µM (active)
same,inhibition,[11],86.4%
same,score,[12],-0.79
same,cytochrome c release ratio,[13],0.48
same,inhibition of aggregation,[14],51.9%
same,normalised LDH release,[15],1.68
same,glutamate uptake change,[16],-78%
same,aggregation suppression score,[17],-0.166
same,fold change,[2]; stronger effect = lower value,1.33 (inactive)
same,fold change,[2]; [19],0.886
same,cell count,[2]; [20],885
same,cell count,[2]; [21],666
C(#CCN1CCCC1)CN1CCCC1,fluorescence slope change,[4],19.7% (inactive)
same,survival,[5],6.42 (inactive)
same,parasite load remaining,[1],82.8% (inactive) and 98.5% (inactive)
same,viability,[1],112% and 92.6%
same,fold change,[2]; [18],0.85 (inactive)
same,fold change,[2]; [19],1.28
same,cell count,[2]; [20],8550
same,cell count,[2]; [21],10100
same,z-score,[3]; [22],0.0358 (inactive)
same,z-score,[3]; [23],-0.183
C=C1N[C@@H](Cc2ccc3[nH]cc(CCN(C)C)c3c2)CO1,parasite load remaining,[1],49.1% (inactive)
same,viability,[1],107%
same,fold change,[2]; stronger effect = lower value,0.795 (inactive)
same,fold change,[2]; [19],1.08
same,cell count,[2]; [20],9100
same,cell count,[2]; [21],11400
same,z-score,[3]; [22],0.499 (inactive)
same,z-score,[3]; [23],0.377
same,z-score,[7],0.28 (inactive)
CCC1(C)CC(=O)NC(=O)C1,survival,[5],3.92 (inactive)
same,parasite load remaining,[1],94.7% (inactive)
same,viability,[1],101%
same,fold change,[2]; stronger effect = lower value,0.856 (inactive) and 0.868 (inactive)
same,fold change,[2]; [19],1.33 and 1.2
same,cell count,[2]; [20],8070 and 7990
same,cell count,[2]; [21],9420 and 9200
same,z-score,[3]; [22],-0.143 (inactive) and 0.0597 (inactive)
same,z-score,[3]; [23],-0.288 and -0.916
